{"source": "ChEMBL document CHEMBL3433997", "about": "“St. Jude Leishmania screening dataset” (2016)"}
{"target": "Solute carrier family 2, facilitated glucose transporter member 1 (Homo sapiens) (UniProt P11166)", "sequence (P11166 whole entry)": "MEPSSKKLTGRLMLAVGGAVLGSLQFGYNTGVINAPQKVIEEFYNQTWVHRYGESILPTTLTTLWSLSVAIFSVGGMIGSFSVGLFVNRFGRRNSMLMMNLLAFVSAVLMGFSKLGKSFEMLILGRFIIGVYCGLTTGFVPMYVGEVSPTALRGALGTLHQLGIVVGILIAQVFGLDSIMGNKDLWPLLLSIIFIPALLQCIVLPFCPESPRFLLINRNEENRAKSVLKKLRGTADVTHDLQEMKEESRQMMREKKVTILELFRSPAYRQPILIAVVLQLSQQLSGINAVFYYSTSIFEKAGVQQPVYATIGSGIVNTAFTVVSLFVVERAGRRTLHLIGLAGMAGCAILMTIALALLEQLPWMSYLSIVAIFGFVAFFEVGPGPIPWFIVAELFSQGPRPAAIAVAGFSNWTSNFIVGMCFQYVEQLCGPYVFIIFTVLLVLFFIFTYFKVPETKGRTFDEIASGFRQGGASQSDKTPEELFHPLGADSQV", "test": "ST_JUDE_LEISH: Cytotoxicity at 2uM final concentration against transgenic Leishmania Mexicana promastigotes LmGLUT1 that are glucose transport deficient and complemented with the human glucose transporter GLUT1. Activity is measured by DNA content using SYBR green in vitro", "type": "functional", "units": {"inhibition": "%"}}
{"compound": "CCCCOC(=O)C1=C(C)NC2=C(C(=O)CCC2)C1c1ccc(OC)c(Br)c1", "note": "(stereo not given)", "inhibition": 0.77}
{"compound": "O=C(/C=C/c1ccc(Cl)c(Cl)c1)NCCCCCN1CCCN(C(=O)Nc2ccc(F)c(Cl)c2)CC1", "inhibition": 1.23}
{"compound": "COc1ccc(Br)cc1/C=C/C(=O)Nc1cccc(C2CCN(C)CC2)c1", "inhibition": 3.43}
{"compound": "Cc1noc(C)c1-c1cccc(CNCc2cccc(-c3ccc(-c4nc5ccccc5[nH]4)s3)c2)c1", "inhibition": 8.57}
{"compound": "CCN(CC)CCN(Cc1ccc(-c2ccc(C(F)(F)F)cc2)cc1)C(=O)Cn1c(CCc2cc(F)ccc2F)nc(=O)c2ccccc21", "inhibition": 1.25}
{"compound": "CCOC(=O)CC[C@H](NC(=O)c1ccc(NS(=O)(=O)c2ccc(-c3cnc(N)[nH]c3=O)cc2)cc1)C(=O)OCC", "inhibition": 4.2}
{"compound": "Cc1ccc(-c2cc(C(=O)Nc3ccc(S(=O)(=O)N4CCCC(C)C4)cc3)[nH]n2)c(O)c1", "note": "(stereo not given)", "inhibition": -1.53}
{"compound": "COc1cccc2[nH]c(NCCCNCc3cc(Br)cc(Br)c3)nc12", "inhibition": 3.51}
{"compound": "Cn1c(=O)c2cc(C(=O)NCCCN3CCCCCC3)sc2c2ccccc21", "inhibition": 2.89}
{"compound": "COCCNc1nc(N2CCC(CNC(=O)c3ccc(-c4ccc(C(=O)N(C)C)cc4C)cc3)CC2)nc2cc(OC)c(OC)cc12", "inhibition": -0.42}
{"compound": "CCNC1=NC2=C(CC(C(C)(C)C)CC2)C2(CCC(C(C)(C)C)CC2)S1", "note": "(stereo not given)", "inhibition": 4.57}
{"compound": "Cc1nc2nc(N)nc(N)c2c(C)c1Cc1ccccc1Br", "inhibition": 7.5}
{"compound": "CCCCOc1ccc(N2C(N)=NC(N)=NC2(C)C)cc1", "inhibition": 2.55}
{"compound": "Cc1ccc(Cc2cnc(CN3CCCCC3)c(O)c2)cc1", "inhibition": -1.22}
{"compound": "CCOC(=O)c1ccc(NC(=O)Nc2ccc(-c3cccc(-c4nc5cccc(C)c5[nH]4)c3)cc2)cc1", "inhibition": -0.01}
{"compound": "Clc1ccc(-c2nc3cc(-c4ccc5nc(-c6ccc(Cl)cc6)[nH]c5c4)ccc3[nH]2)cc1", "inhibition": 11.2}
{"compound": "CCOc1ncccc1CN1CCC(N2CCc3cc(NC(=O)c4ccco4)ccc32)C1", "note": "(stereo not given)", "inhibition": 0.43}
{"compound": "CC(Oc1c(C2CCN(CCCCNC(=O)c3ccc(-c4ccc(Cl)cc4)cc3)CC2)ccc2c1CCCC2)C(N)=O", "note": "(stereo not given)", "inhibition": -0.63}
{"compound": "COc1ccc(N2CCN(CCCCNCc3ccc(NC(=O)c4cc(Cl)cc(Cl)c4)cc3)CC2)c(OC)c1", "inhibition": 3.33}
{"compound": "C[C@H]1CN(Cc2cccc(-c3cc(CNC(=O)c4cccc(CC5CCN(C)CC5)c4)ccc3F)c2)CCN1C", "inhibition": 0.87}
{"compound": "Cc1cc(Nc2ccc(OCc3ccccc3Cl)cc2)c2cc(Cl)ccc2n1", "inhibition": 19.8}
{"compound": "O=C(Nc1cccc(CN2CCCN(Cc3ncc[nH]3)CC2)c1)c1ccc(-c2ccccc2)cc1", "inhibition": 0.65}
{"compound": "COc1ccc(-c2nc(NC(=O)CSc3ccccc3)sc2C)cc1", "inhibition": 9.07}
{"compound": "CC(NCCc1cccc(Cl)c1)C(O)c1ccc(OCCCCCCOc2ccc(C(O)C(C)NCCc3cccc(Cl)c3)cc2)cc1", "note": "(stereo not given)", "inhibition": 38.2}
{"compound": "COc1ccc2c(=O)c(I)c(C)[nH]c2c1", "inhibition": -1.2}
{"compound": "COc1cc(F)c2nccc([C@@H](O)CN3CCC(NCc4ccc5c(n4)NC(=O)CS5)CC3)c2c1", "inhibition": -0.92}
{"compound": "CC(C)C[C@H](NC(=O)[C@H](Cc1ccccc1)NC(=O)CCN1C(=O)COc2ccc(C(=O)O)cc21)C(=O)NC(CC1CCCCC1)C(O)CC(=O)NCCCn1ccnc1", "note": "(stereo not given in full)", "inhibition": 9.79}
{"compound": "Fc1cccc(C=NNc2ccnc3cc(Cl)ccc23)c1", "inhibition": 3.49}
{"compound": "COCCn1c(C)nc2ccccc2c1=O", "inhibition": 1.04}
{"compound": "CC(C)N(C(=O)CSc1nc2cc(Cl)ccc2c(=O)n1Cc1ccccc1)C(C)C", "inhibition": 0.98}
{"compound": "COc1ccc(CNC2CCN(C)CC2)cc1-c1ccc(S(=O)(=O)NCc2ccccc2)c(F)c1", "inhibition": -0.66}
{"compound": "Cn1nc(-c2ccc(NC(=O)Nc3cc(C(F)(F)F)ccc3F)c(F)c2)c2cnc(NCCCN3CCOCC3)nc21", "inhibition": 6.47}
{"compound": "Cc1cccc(Nc2nc(N[C@@H]3CCCNC3)nc3cc[nH]c(=O)c23)c1", "inhibition": 92.3}
{"compound": "COc1ccc(C(=O)N2CCC(CN3CCOC(c4ccccc4)(c4ccccc4)C3)CC2)cc1", "inhibition": 0.77}
{"compound": "CCCCCCNC(=O)c1nn(CCN2CCC(N3CCCC3)CC2)cc1-c1ccc(Cl)c(Cl)c1", "inhibition": 0.97}
{"compound": "O=C(Nc1ccccc1Oc1ccccc1)NC1CCN(c2ccnc3cc(Cl)ccc23)C1", "note": "(stereo not given)", "inhibition": 3.65}
{"compound": "CCN(CC)CCNc1nccc(N(C)c2ccc(NC(=O)Nc3cc(C(F)(F)F)ccc3F)cc2)n1", "inhibition": 5.98}
{"compound": "Cc1ccc2nc(C)n(C3CCN(C(=O)Cc4ccccc4C)CC3)c2c1", "inhibition": 5.4}
{"compound": "CCn1c(-c2nonc2N)nc2cnc(Oc3cccc(NC(=O)c4ccc(OCCN5CCCCC5)cc4)c3)cc21", "inhibition": 17.2}
{"compound": "c1ccc(CNc2nc(NCCN3CCCCC3)nc3ccccc23)cc1", "inhibition": 10.2}
{"target": "Hexose transporter 1 (Plasmodium falciparum) (UniProt O97467)", "test": "ST_JUDE_LEISH: Cytotoxicity at 2uM final concentration against transgenic Leishmania Mexicana promastigotes LmPfHT that are glucose transport deficient and complemented with the Plasmodium falciparum hexose transporter. Activity is measured by DNA content using SYBR green in vitro", "type": "functional", "units": {"inhibition": "%"}}
{"compound": "CCCCOC(=O)C1=C(C)NC2=C(C(=O)CCC2)C1c1ccc(OC)c(Br)c1", "note": "(stereo not given)", "inhibition": -0.81}
{"compound": "O=C(/C=C/c1ccc(Cl)c(Cl)c1)NCCCCCN1CCCN(C(=O)Nc2ccc(F)c(Cl)c2)CC1", "inhibition": 1.72}
{"compound": "COc1ccc(Br)cc1/C=C/C(=O)Nc1cccc(C2CCN(C)CC2)c1", "inhibition": 0.87}
{"compound": "Cc1noc(C)c1-c1cccc(CNCc2cccc(-c3ccc(-c4nc5ccccc5[nH]4)s3)c2)c1", "inhibition": 3.74}
{"compound": "CCN(CC)CCN(Cc1ccc(-c2ccc(C(F)(F)F)cc2)cc1)C(=O)Cn1c(CCc2cc(F)ccc2F)nc(=O)c2ccccc21", "inhibition": -1.65}
{"compound": "CCOC(=O)CC[C@H](NC(=O)c1ccc(NS(=O)(=O)c2ccc(-c3cnc(N)[nH]c3=O)cc2)cc1)C(=O)OCC", "inhibition": 5.08}
{"compound": "Cc1ccc(-c2cc(C(=O)Nc3ccc(S(=O)(=O)N4CCCC(C)C4)cc3)[nH]n2)c(O)c1", "note": "(stereo not given)", "inhibition": -1.98}
{"compound": "COc1cccc2[nH]c(NCCCNCc3cc(Br)cc(Br)c3)nc12", "inhibition": 1.26}
{"compound": "Cn1c(=O)c2cc(C(=O)NCCCN3CCCCCC3)sc2c2ccccc21", "inhibition": 4.91}
{"compound": "COCCNc1nc(N2CCC(CNC(=O)c3ccc(-c4ccc(C(=O)N(C)C)cc4C)cc3)CC2)nc2cc(OC)c(OC)cc12", "inhibition": 1.09}
{"compound": "CCNC1=NC2=C(CC(C(C)(C)C)CC2)C2(CCC(C(C)(C)C)CC2)S1", "note": "(stereo not given)", "inhibition": 4.3}
{"compound": "Cc1nc2nc(N)nc(N)c2c(C)c1Cc1ccccc1Br", "inhibition": 14.9}
{"compound": "CCCCOc1ccc(N2C(N)=NC(N)=NC2(C)C)cc1", "inhibition": 1.89}
{"compound": "Cc1ccc(Cc2cnc(CN3CCCCC3)c(O)c2)cc1", "inhibition": -2.99}
{"compound": "CCOC(=O)c1ccc(NC(=O)Nc2ccc(-c3cccc(-c4nc5cccc(C)c5[nH]4)c3)cc2)cc1", "inhibition": -0.4}
{"compound": "Clc1ccc(-c2nc3cc(-c4ccc5nc(-c6ccc(Cl)cc6)[nH]c5c4)ccc3[nH]2)cc1", "inhibition": 12.2}
{"compound": "CCOc1ncccc1CN1CCC(N2CCc3cc(NC(=O)c4ccco4)ccc32)C1", "note": "(stereo not given)", "inhibition": -0.71}
{"compound": "CC(Oc1c(C2CCN(CCCCNC(=O)c3ccc(-c4ccc(Cl)cc4)cc3)CC2)ccc2c1CCCC2)C(N)=O", "note": "(stereo not given)", "inhibition": -0.36}
{"compound": "COc1ccc(N2CCN(CCCCNCc3ccc(NC(=O)c4cc(Cl)cc(Cl)c4)cc3)CC2)c(OC)c1", "inhibition": 2.32}
{"compound": "C[C@H]1CN(Cc2cccc(-c3cc(CNC(=O)c4cccc(CC5CCN(C)CC5)c4)ccc3F)c2)CCN1C", "inhibition": 0.27}
{"compound": "Cc1cc(Nc2ccc(OCc3ccccc3Cl)cc2)c2cc(Cl)ccc2n1", "inhibition": 16.4}
{"compound": "O=C(Nc1cccc(CN2CCCN(Cc3ncc[nH]3)CC2)c1)c1ccc(-c2ccccc2)cc1", "inhibition": 1.21}
{"compound": "COc1ccc(-c2nc(NC(=O)CSc3ccccc3)sc2C)cc1", "inhibition": 4.4}
{"compound": "CC(NCCc1cccc(Cl)c1)C(O)c1ccc(OCCCCCCOc2ccc(C(O)C(C)NCCc3cccc(Cl)c3)cc2)cc1", "note": "(stereo not given)", "inhibition": 69.9}
{"compound": "COc1ccc2c(=O)c(I)c(C)[nH]c2c1", "inhibition": -1.12}
{"compound": "COc1cc(F)c2nccc([C@@H](O)CN3CCC(NCc4ccc5c(n4)NC(=O)CS5)CC3)c2c1", "inhibition": -1.04}
{"compound": "CC(C)C[C@H](NC(=O)[C@H](Cc1ccccc1)NC(=O)CCN1C(=O)COc2ccc(C(=O)O)cc21)C(=O)NC(CC1CCCCC1)C(O)CC(=O)NCCCn1ccnc1", "note": "(stereo not given in full)", "inhibition": 6.73}
{"compound": "Fc1cccc(C=NNc2ccnc3cc(Cl)ccc23)c1", "inhibition": 4.64}
{"compound": "COCCn1c(C)nc2ccccc2c1=O", "inhibition": 1.69}
{"compound": "CC(C)N(C(=O)CSc1nc2cc(Cl)ccc2c(=O)n1Cc1ccccc1)C(C)C", "inhibition": 2.14}
{"compound": "COc1ccc(CNC2CCN(C)CC2)cc1-c1ccc(S(=O)(=O)NCc2ccccc2)c(F)c1", "inhibition": -0.53}
{"compound": "Cn1nc(-c2ccc(NC(=O)Nc3cc(C(F)(F)F)ccc3F)c(F)c2)c2cnc(NCCCN3CCOCC3)nc21", "inhibition": 6.96}
{"compound": "Cc1cccc(Nc2nc(N[C@@H]3CCCNC3)nc3cc[nH]c(=O)c23)c1", "inhibition": 85.2}
{"compound": "COc1ccc(C(=O)N2CCC(CN3CCOC(c4ccccc4)(c4ccccc4)C3)CC2)cc1", "inhibition": 2.13}
{"compound": "CCCCCCNC(=O)c1nn(CCN2CCC(N3CCCC3)CC2)cc1-c1ccc(Cl)c(Cl)c1", "inhibition": 1.84}
{"compound": "O=C(Nc1ccccc1Oc1ccccc1)NC1CCN(c2ccnc3cc(Cl)ccc23)C1", "note": "(stereo not given)", "inhibition": 4.63}
{"compound": "CCN(CC)CCNc1nccc(N(C)c2ccc(NC(=O)Nc3cc(C(F)(F)F)ccc3F)cc2)n1", "inhibition": 2.93}
{"compound": "Cc1ccc2nc(C)n(C3CCN(C(=O)Cc4ccccc4C)CC3)c2c1", "inhibition": 8.18}
{"compound": "CCn1c(-c2nonc2N)nc2cnc(Oc3cccc(NC(=O)c4ccc(OCCN5CCCCC5)cc4)c3)cc21", "inhibition": 28.1}
{"compound": "c1ccc(CNc2nc(NCCN3CCCCC3)nc3ccccc23)cc1", "inhibition": 11.1}
